Test results taken from PubChem BioAssay.
Where “and” joins values, the source holds several entries; their conditions need not be identical. Equal entries are not always repeated. Calls of active or inactive are those of the source. Unless noted, no stated cut-off is given here; in the data, active means parasite load remaining mostly below about 12% (no sharp cut-off); inactive means mostly above about 10%.

Assays:
[1] = liver-stage malaria parasite growth inhibition, primary screen, cell-based, HepG2, luciferase luminescence, HepG2 viability (AID 624349);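 further: 100% = mean of DMSO negative control wells on the same plate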; settings: P. berghei liver stage in HepG2, luciferase luminescence, concentration not given here; parasite load remaining: stronger effect = lower value; viability: measured here: HepG2 viability without parasites
[2] = stimulators of nuclear beta-catenin in C2C12, primary screen, imaging, WNT3A-conditioned medium, mouse C2C12, NPC library (AID 1117326; in the data active means nuclear beta-catenin stimulation mostly above about 4.2%, no sharp cut-off; inactive means mostly below about 10%; further: reference of the scale not given here); settings: stronger effect = higher value
[3] = stimulators of insulin release from INS-1E, primary screen, cell-based, 5 mM glucose, NPC library (AID 1117329;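 active means compound raises insulin release from rat beta cells at 5 mM glucose, no numeric limit stated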; further: reference of the scale not given here); settings: rat INS-1E insulin secretion, at 10 µM, stronger effect = higher value
[4] = growth inhibition of GSK3B-pretreated HCT116 cells – cell-based, CellTiter-Glo, 0.2 to 20 µM (AID 1117336;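 active means compounds lowering colon cancer cell viability after pretreatment blocking the GSK3B kinase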); settings: HCT116 viability after GSK3B inhibitor, at 20 µM, stronger effect = higher value
[5] = inhibition of endothelial tube formation, primary screen, imaging, VEGF stimulated, CD31 staining, tube area, NPC library (AID 1117340;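 active means compound that reduces growth-factor-driven endothelial tube area in a mixed cell culture, no cutoff stated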); settings: VEGF-stimulated ADSC/ECFC co-culture, at 10 µM, stronger effect = higher value
[6] = glucagon-like peptide 1 release enhancers, primary assay, NCI-H716 cell line, NPC library (AID 1117341;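 active means compound raises GLP1 secretion from the human gut endocrine cells, with no numeric limit stated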; further: reference of the scale not given here); settings: NCI-H716 cells, at 10 µM, stronger effect = higher value
[7] = HCT116 colon cancer cell growth inhibition, primary screen, CellTiter-Glo luminescence, NPC library (AID 1117342;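 active means compounds that lower survival of HCT116 colon cancer cells in the luminescence readout, no numeric limit stated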); settings: at 20 µM (top of the series)
[8] = CellTiter-Glo luminescent readout of SW480 viability loss, NPC library primary (AID 1117343;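 active means compounds that lower viability of the colon cancer cells in the luminescence readout, with no numeric limit stated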); settings: CellTiter-Glo luminescence; at 20 µM (top of the series)
[9] = decreased DLD-1 cellular survival, CellTiter-Glo luminescent readout, NPC compound collection, primary HTS (AID 1117346;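 active means compounds that lower survival of DLD-1 colon cancer cells in the luminescence readout, no cutoff given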); settings: DLD-1 viability, CellTiter-Glo luminescence; at 20 µM (top of the series)
[10] = biological target: 6-phosphogluconate dehydrogenase, decarboxylating (Homo sapiens) (UniProt P52209); experiment: 6PGD enzyme inhibitors, primary screen, biochemical, human, recombinant enzyme, NADPH absorbance (AID 1159550;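 active means at least 20% inhibition of 6-phosphogluconate dehydrogenase activity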); settings: recombinant 6PGD, NADPH absorbance 341 nm; at 10 µM; stronger effect = higher value
Sequence of 6-phosphogluconate dehydrogenase, decarboxylating (Homo sapiens) (P52209 whole entry, looked up): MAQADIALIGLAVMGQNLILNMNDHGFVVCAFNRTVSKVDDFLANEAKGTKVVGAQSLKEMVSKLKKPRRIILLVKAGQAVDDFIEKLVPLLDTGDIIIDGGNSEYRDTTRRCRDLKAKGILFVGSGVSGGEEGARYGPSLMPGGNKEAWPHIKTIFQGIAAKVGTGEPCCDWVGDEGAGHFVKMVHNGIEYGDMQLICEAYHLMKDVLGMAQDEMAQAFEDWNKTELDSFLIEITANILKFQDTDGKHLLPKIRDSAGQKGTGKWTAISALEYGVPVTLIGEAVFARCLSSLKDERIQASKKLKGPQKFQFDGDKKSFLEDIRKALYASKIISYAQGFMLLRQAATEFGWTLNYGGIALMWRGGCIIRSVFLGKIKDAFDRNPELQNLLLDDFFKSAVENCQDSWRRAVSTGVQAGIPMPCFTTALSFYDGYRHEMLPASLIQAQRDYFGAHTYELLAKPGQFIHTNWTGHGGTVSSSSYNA

C=CCc1ccc(O)c(OC)c1
4.6%: nuclear beta-catenin stimulation ([2]; stimulation, at 2 µM)
77.2% and 96.4%: viability [1]
inactive: parasite load remaining [1] 91.2% and 49.1% | nuclear beta-catenin stimulation ([2]; at 10 µM) 1.1% | insulin secretion stimulation [3] 4.7% | viability decrease [4] 22.5% | tube area decrease [5] -3.7% | GLP1 secretion stimulation [6] 2.4% | inhibition of viability [7] 3.77% | viability decrease (inhibition) [8] -11.7% | viability decrease (inhibition) [9] -4.6% | inhibition [10] -3.83%

Oc1cccc(O)c1
0.3%: nuclear beta-catenin stimulation ([2]; stimulation, at 2 µM)
inactive: parasite load remaining [1] 91.2% and 38.4% | nuclear beta-catenin stimulation ([2]; at 10 µM) -0.3% | insulin secretion stimulation [3] -1.9% | viability decrease [4] -0.8% | tube area decrease [5] 21% | GLP1 secretion stimulation [6] -2.3% | inhibition of viability [7] 8% | viability decrease (inhibition) [9] 2.6% | inhibition [10] -5.12%
77.8% and 101%: viability [1]
active: viability decrease (inhibition) [8] 78.9%

CN(C)CCc1c[nH]c2ccc(CS(=O)(=O)N3CCCC3)cc12
87.9%: viability [1]
1.6%: nuclear beta-catenin stimulation ([2]; stimulation, at 2 µM)
inactive: parasite load remaining [1] 135% | nuclear beta-catenin stimulation ([2]; at 10 µM) 1.7% | insulin secretion stimulation [3] 2.7% | viability decrease [4] -11% | tube area decrease [5] 8.7% | GLP1 secretion stimulation [6] 1.2% | inhibition of viability [7] 1.33% | viability decrease (inhibition) [8] 28.9% | viability decrease (inhibition) [9] -7.1% | inhibition [10] -1.67%

CCCc1cc(C(N)=S)ccn1
inactive: parasite load remaining [1] 145% and 18.2% | nuclear beta-catenin stimulation ([2]; at 10 µM) 0.2% | insulin secretion stimulation [3] -1.7% | viability decrease [4] -13.4% | tube area decrease [5] 1% | GLP1 secretion stimulation [6] -0.6% | inhibition of viability [7] 6.7% | viability decrease (inhibition) [8] 5.3% | viability decrease (inhibition) [9] -3.5% | inhibition [10] 3.48%
83.8% and 63%: viability [1]
2%: nuclear beta-catenin stimulation ([2]; stimulation, at 2 µM)

COc1ccc(-c2cc(C(F)F)nn2-c2ccc(S(N)(=O)=O)cc2)cc1F
0.7%: nuclear beta-catenin stimulation ([2]; stimulation, at 2 µM)
inactive: parasite load remaining [1] 70.5% | nuclear beta-catenin stimulation ([2]; at 10 µM) 4% | insulin secretion stimulation [3] -0.6% | viability decrease [4] -65.6% | tube area decrease [5] 10.3% | GLP1 secretion stimulation [6] 5.7% | inhibition of viability [7] 22.3% | viability decrease (inhibition) [8] 6.3% | viability decrease (inhibition) [9] 1.8% | inhibition [10] -12.8%
97.2%: viability [1]

CCOC(=O)NNc1nncc2ccccc12
inactive: parasite load remaining [1] 44.2% and 101% and 89.6% | nuclear beta-catenin stimulation ([2]; at 10 µM) 3.8% | insulin secretion stimulation [3] 3.7% | viability decrease [4] 0.3% | tube area decrease [5] -6.6% | GLP1 secretion stimulation [6] -0.3% | inhibition of viability [7] -0.97% | viability decrease (inhibition) [8] 9.4% | viability decrease (inhibition) [9] 6.7% | inhibition [10] -20.7%
5.1%: nuclear beta-catenin stimulation ([2]; stimulation, at 2 µM)
43.6% and 65.7% and 90.2%: viability [1]

Nc1ncnc2c1ncn2[C@@H]1O[C@H](CO)[C@@H](O)[C@H]1O
inactive: parasite load remaining [1] 102% and 72.2% | nuclear beta-catenin stimulation ([2]; at 10 µM) 10.9% | insulin secretion stimulation [3] 2.7% | viability decrease [4] 41.9% | tube area decrease [5] 30.3% | GLP1 secretion stimulation [6] -0.1% | inhibition of viability [7] 33.7% | viability decrease (inhibition) [8] 27% | viability decrease (inhibition) [9] 19.1% | inhibition [10] 2.2%
1.8%: nuclear beta-catenin stimulation ([2]; stimulation, at 2 µM)
77.4% and 98.9%: viability [1]

CCn1cc(C(=O)O)c(=O)c2cnc(N3CCNCC3)nc21
4.3%: nuclear beta-catenin stimulation ([2]; stimulation, at 2 µM)
inactive: parasite load remaining [1] 87.7% and 144% | nuclear beta-catenin stimulation ([2]; at 10 µM) 1.9% | insulin secretion stimulation [3] 1.5% | viability decrease [4] -23.1% | tube area decrease [5] 0.7% | GLP1 secretion stimulation [6] -1.8% | inhibition of viability [7] -0.3% | viability decrease (inhibition) [8] -4.5% | viability decrease (inhibition) [9] -15.1% | inhibition [10] 6.84%
98.7% and 73%: viability [1]

C[N+]12CCC(CC1)C(OC(=O)C(O)(c1ccccc1)c1ccccc1)C2 (centres undefined)
98.6% and 73% and 99.2%: viability [1]
inactive: parasite load remaining [1] 89.9% and 72% and 63.2% | nuclear beta-catenin stimulation ([2]; at 10 µM) 1.4% | insulin secretion stimulation [3] -0.3% | viability decrease [4] -30.2% | tube area decrease [5] 0.5% | GLP1 secretion stimulation [6] -3.1% | inhibition of viability [7] 10.6% | viability decrease (inhibition) [8] 22.9% | viability decrease (inhibition) [9] -13.7% | inhibition [10] 11.7%
1.9%: nuclear beta-catenin stimulation ([2]; stimulation, at 2 µM)

COc1ccc(C(=O)c2ccccc2O)c(O)c1
inactive: parasite load remaining [1] 83.1% and 102% and 55.6% | nuclear beta-catenin stimulation ([2]; at 10 µM) 1.1% | insulin secretion stimulation [3] -0.5% | viability decrease [4] -1.1% | tube area decrease [5] 1.6% | GLP1 secretion stimulation [6] -1.5% | inhibition of viability [7] -9.15% | viability decrease (inhibition) [8] 1.6% | viability decrease (inhibition) [9] -1.5% | inhibition [10] 11.7%
96.9% and 79.4% and 89.9%: viability [1]
0.4%: nuclear beta-catenin stimulation ([2]; stimulation, at 2 µM)

Nc1ccc(C(=O)NCC(=O)O)cc1
inactive: parasite load remaining [1] 103% and 157% and 40.5% | nuclear beta-catenin stimulation ([2]; at 10 µM) 0.5% | insulin secretion stimulation [3] -1.1% | viability decrease [4] -2.9% | tube area decrease [5] -2.1% | GLP1 secretion stimulation [6] 2.6% | inhibition of viability [7] -15.3% | viability decrease (inhibition) [8] 36.1% | viability decrease (inhibition) [9] 4.3% | inhibition [10] -8.81%
1.4%: nuclear beta-catenin stimulation ([2]; stimulation, at 2 µM)
101% and 82% and 89.7%: viability [1]

COc1c2occc2c(OC)c2c(=O)cc(C)oc12
48.9% and 88.8%: viability [1]
inactive: parasite load remaining [1] 32.5% and 95.1% | nuclear beta-catenin stimulation ([2]; at 10 µM) 2.2% | insulin secretion stimulation [3] 0.7% | viability decrease [4] -6.4% | tube area decrease [5] 21.8% | GLP1 secretion stimulation [6] 5.9% | inhibition of viability [7] -7.6% | viability decrease (inhibition) [8] 21.5% | viability decrease (inhibition) [9] -0.4% | inhibition [10] 1.04%
0.4%: nuclear beta-catenin stimulation ([2]; stimulation, at 2 µM)
